Screens: PubChem, National Center for Advancing Translational Sciences (NCATS)
PTHR1 agonist: agonists of human PTHR1 parathyroid hormone receptor. HEK293 GP2 PTHR1 cells, GloSensor cAMP luminescence, 1 h. Potency, µM (doses to about 115 µM), without a hit: top-dose activation, actives largely listed as activators. 410,000 tested, 0.075% active; also: nearly all actives have a fitted effect of over 55% in size
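HEK-293-derived GP2 cells expressing PTHR1 and a GloSensor cAMP reporter, 3,000/well, plated overnight, given luciferin plus IBMX (each 0.5 mM as added) for 1 h at 37 °C, then compound for 1 h at 37 °C. Luminescence was read after 15 min at room temperature.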
GLP1R cytotox: cytotoxicity in counter-screen for GLP-1R inverse agonists; HEK293 cAMP-luciferase reporter cells, luminescence, 24 h; Potency, µM (titrated, usually from 38.3 µM), for the others: at the highest dose activity change, negative = inhibition, usual class: inhibitors; 410,000 tested, 0.13% active; AID 624418;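 also: loss of luciferase light is scored as toxicity; % is scaled to controls: 0 for no effect and ±100 for the full control effect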
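Cells in DMEM/10% Nu serum/1% pen-strep, 1536-well format. Pre-incubated 12 h, dosed with 23 nL compound, incubated a further 24 h. Luciferase detection, 12 min at room temp, luminescence.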
GLP-1R agonist: activates the human GLP-1 receptor. P43220. HEK293 GLP-1R CRE-luciferase, luminescence, 4-6 h; cells express a hypersensitive GLP-1R form. Potency, µM (series often up to 45.6 µM), without a hit: top-dose activation, usual class: activators. 380,000 tested, 0.007% active. AID 624172; also: % of control where 0% means no effect
Target sequence (P43220 whole entry, looked up): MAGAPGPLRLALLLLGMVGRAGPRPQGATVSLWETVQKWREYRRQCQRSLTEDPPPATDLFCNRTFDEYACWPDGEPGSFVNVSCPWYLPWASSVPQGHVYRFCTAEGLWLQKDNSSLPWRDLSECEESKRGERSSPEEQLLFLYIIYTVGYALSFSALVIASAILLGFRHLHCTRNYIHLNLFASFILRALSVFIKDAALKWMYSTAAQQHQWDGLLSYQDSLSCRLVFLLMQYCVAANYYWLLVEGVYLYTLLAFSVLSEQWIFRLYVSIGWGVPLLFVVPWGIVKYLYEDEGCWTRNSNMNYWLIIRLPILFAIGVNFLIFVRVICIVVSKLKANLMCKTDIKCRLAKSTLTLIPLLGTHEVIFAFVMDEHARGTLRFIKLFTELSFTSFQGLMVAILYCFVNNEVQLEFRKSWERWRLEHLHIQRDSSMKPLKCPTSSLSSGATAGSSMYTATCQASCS
GLP1R inv ag: GLP-1 receptor (human) inverse agonism; P43220; HEK293 GLP-1R CRE-luciferase, luminescence, 24 h; GLP-1R form is constitutively active; Potency, µM (top dose mostly 38.3 µM), for inactives: at the highest dose activity change, negative = inhibition, usual class: inhibitors; 410,000 tested, 1.6% active; AID 624417; also: % is scaled to controls: 0 for no effect and ±100 for the full control effect; nearly all actives have a fitted effect of over 55% in size
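Luminescence readout: a drop in cAMP-driven luciferase signal flags inverse agonism at a constitutively active GLP-1R stably expressed in HEK293. Compound exposure lasted 24 hr at 37 deg C, 5% CO2.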
Starred values were filed as active, the others as inactive; i = inactive; ? = inconclusive; nt = no result given; [ ] = remark or other dose. Compounds with a hit are over-represented: about 1.7% of the library has one in this group of screens. Calls follow the shape of the dose curve; as a rule, active = well fitted curve in the direction sought with a large enough effect; inconclusive = small, poorly fitted or top-dose-only effect, or another doubt; inactive = no such curve, though single readings can be large; an effect the other way counts as inactive or inconclusive. Potency is read from the fitted curve at half-maximal effect.

SMILES	PTHR1 agonist	GLP1R cytotox	GLP-1R agonist	GLP1R inv ag
CC/C(=C\C=C\[C@@H]1C=C[C@@H]2CCC[C@H]2[C@@H]1C(=O)c1ccc[nH]1)[C@@H]1O[C@@H]([C@@H](C)C(=O)O)CC[C@@H]1C	-7%	?	-17%	2.5µM*
CN1CCN(Cc2nc3ccccc3n2C)CC1	i	-15%	-7%	-12%
CCC1C(c2ccccc2)NC(c2ccccc2)CC1(O)c1ccc(F)cc1 (stereo unspecified)	-22%	?	-6%	11µM*
COc1ccc2c(c1)-c1c(ssc1=S)C(C)(C)N2S(=O)(=O)c1ccc(C)cc1	-7%	?	0%	2.8µM*
C=C[C@@H]1C[C@@]1(C)[C@@H](NP(=O)(c1ccccc1)c1ccccc1)c1ccccc1	-21%	7%	11%	10µM*
O=C(/C=C/c1ccc(Br)cc1)c1ccc(NC2=NCCCS2)cc1	-93%	?	-4%	5µM*
CCCCCCOc1ccc(CN2CCN(C)CC2)cc1	i	4%	-10%	3.2µM*
CCC1(CCC(C)C)C(=O)NC(=O)NC1=O	nt	nt	-6%[96 µM]	nt
CN(C)C(=O)Oc1ccc(OCc2nc3ccccc3[nH]2)cc1	-38%	16%	-27%	7.1µM*
COC(=O)C1=C(c2ccc(Cl)c(C(F)(F)F)c2)C[C@@H]2CC[C@H]1N2C(=O)N1CCC(O)(c2ccc(Cl)cc2)CC1	i	-11%	-3%	8.9µM*
N=C(N)c1c(O)n(C2CCCCC2)c(=O)n(C2CCCCC2)c1=O	-8%	11µM*	-38%	4.5µM*
O=C(NC1CCCc2ccccc21)c1ccccc1OC(F)F (stereo unspecified)	i	?	11%	-29%
O=C1NCCOC(=O)[C@H](Cc2ccc(F)cc2)CC/C=C/C[C@H]1CC(=O)N(CCO)Cc1ccccc1	i	4%	-6%	-15%
COc1ccccc1C(=O)Nc1ccc2nc(SCC(=O)N(C)c3ccccc3)sc2c1	-40%	6%	nt	10%
N#CC1c2ccccc2-n2nncc2CN1Cc1cc(Cl)cc(Cl)c1 (stereo unspecified)	-29%	?	-13%	1.3µM*
CC(=O)c1ccc(Oc2nc(C)nc3c2oc2ccccc23)cc1	-40%	-5%	nt	7%
CC1CCN(S(=O)(=O)c2ccc3nc(Nc4cccc(F)c4)ccc3c2)CC1	i	?	nt	?
CCN(CC)CCNC(=O)c1nn(-c2ccc(Cl)cc2)c2c1CCc1cc(OC)ccc1-2	i	?	-1%	4.5µM*
COc1ccc(C(=O)Nc2ccc(S(=O)(=O)N(Cc3ccccc3)c3ccccc3)cc2)cc1	-34%	-9%	nt	5µM*
Cc1cccc(/C=C(\c2nc3ccccc3[nH]2)S(=O)(=O)c2ccccc2)c1	-35%	8.9µM*	0%	5µM*
O=C(Cn1c(SCC(=O)Nc2ccc(F)cc2)nc2ccccc21)NCc1ccc(Cl)cc1	-7%	?	nt	?
CC1=CC(=C2C(=O)NC(=O)NC2=O)C=C(C(F)(F)F)N1C(C)C	28µM*	2%	7%	39%
CN1C2CCC1CC(OC(c1ccccc1)c1ccccc1)C2 (stereo unspecified)	3%	?	2%	?
CCCCN(CC(O)COc1cccc(C)c1)CC(O)COc1cccc(C)c1 (stereo unspecified)	-2%	?	-3%	?
CCn1ccnc1CN1CCCC(C(=O)c2cc(Cl)ccc2OC)C1 (stereo unspecified)	-85%	?	6%	10µM*
SMILES	PTHR1 agonist	GLP1R cytotox	GLP-1R agonist	GLP1R inv ag
CC(C)[C@@]1(NC(=O)[C@H]2CC3c4cccc5[nH]cc(c45)C[C@H]3N(C)C2)O[C@@]2(O)C3CCCN3C(=O)[C@@H](Cc3ccccc3)N2C1=O (stereo partly specified)	nt	nt	2%	nt
O=C(Nc1ccc(Cl)c(C(F)(F)F)c1)NC1CC2CCCC(C1)N2C1CC1 (stereo unspecified)	i	?	-10%	3.2µM*
C=CCCC[C@@H]1OC(=O)CNC(=O)C([C@@H](C)CC)NC(=O)[C@@H]2CCCN2C(=O)C([C@@H](C)CC)OC(=O)[C@H](Cc2ccccc2)N(C)C(=O)[C@H](C(C)C)NC(=O)C1(C)C (stereo partly specified)	-1%	?	-1%	?
O=[N+]([O-])c1ccc(NC(=S)NCCc2ccc(F)cc2)cc1	-26%	?	-13%	11µM*
CCCCN(Cc1ccccc1)C1CCN(CCc2ccccc2)CC1	i	-2%	1%	10µM*
CN(CC(=O)Nc1ccc(F)cc1)C(=O)COC(=O)c1ccc(-c2ccccc2)cc1	-13%	?	0%	-23%
COC(=O)C1=C(c2ccc(Cl)c(C(F)(F)F)c2)C[C@@H]2CC[C@H]1N2C(=O)N1CCCC1	-17%	2%	13%	?
COc1ccc(CC(N)c2csc(Nc3nncc4ccccc34)n2)cc1 (stereo unspecified)	-92%	?	0%	?
CC(O)(c1ccncc1)c1nc(-c2cccc(C(F)(F)F)c2)cs1 (stereo unspecified)	-38%	-3%	0%	?
Cn1c(NN=O)nc2ccccc21	-6%	?	13%	4.5µM*
CCc1cc(C(=O)N2CCN(c3ccccc3OC)CC2)sc1C	-5%	?	13%	?
Cc1ccc(OP(=O)(NCc2ccccc2)Oc2ccc(C)cc2)cc1	-37%	-2%	7%	7.1µM*
CC(C)c1ccc(NC(=O)Cn2c(=O)oc3cc(S(=O)(=O)N4CCCC4)ccc32)cc1	-86%	?	0%	?
CCOC(=O)c1sc(NC(=O)Nc2cccc(Cl)c2)cc1C	-25%	?	-13%	3.5µM*
Cc1ccccc1NC(=O)CCl	-7%	-11%	1%	7%
Cc1ccccc1NC(=O)C(=Cc1ccc(C(=O)O)cc1)C(=O)Nc1ccccc1C	-34%	?	-2%	6.3µM*
COc1ccc(-c2noc(=O)n2Cc2cc(C)ccc2C)cc1	-9%	-26%	9%	11µM*
O=C(Nc1cccc(-c2csc(Nc3cccc(C(F)(F)F)c3)n2)c1)c1ccccc1	-91%	?	-2%	2.8µM*
CC12CCC3C(CCC4(O)CC(O)CCC34C=O)C1(O)CCC2C1=CC(=O)OC1 (stereo unspecified)	-8%	?	-6%	?
COc1ccc(-c2cc(C(=O)N3CCN(c4ccccc4OC)CC3)c3cc(C(C)C)ccc3n2)cc1	-8%	-17%	nt	8.9µM*
O=C(NCC(c1ccco1)N1CCCC1)c1cccc(S(=O)(=O)N2CCc3ccccc32)c1 (stereo unspecified)	-34%	-19%	-1%	?
Cc1ccc(-c2cc(C(=O)N3CCN(c4ncccn4)CC3)c3ccccc3n2)cc1	-26%	?	-4%	?
